Marburg entry inh: blocks Marburg virus binding to or entry into cells | Marburg virus pseudotyped entry inhibition, cell reporter | actives 1.8% (n = 300,000) | AID 540276 | Potency, µM (doses to about 37.8 µM), for inactives: at the top dose activity change, negative = inhibition, most hits filed as inhibitors; calls by dose curve; tested in HEK293 cells; also: potency is read from the fitted curve at half-maximal effect; % is scaled to controls: 0 for no effect and ±100 for the full control effect
Shiga toxin inh: Shiga toxin inhibition. Vero cells, Shiga toxin protein synthesis inhibition reporter. inhibition, % at 38.7 µM. actives 9.2% (n = 290,000). AID 2315; in the data active = inhibition mostly above about 28%, no sharp cut-off; inactive = mostly below about 43%; also: 0% is about no effect
HCV inh: inhibitors of hepatitis C virus infection; Potency, µM (doses to about 41.8 µM), for the others: top-dose activity change, negative = inhibition, usual class: inhibitors; actives 3.4% (n = 340,000); Huh7.5.1 HCVcc-Cre infection, luciferase reporter, 44 h; also: potency is read from the fitted curve at half-maximal effect; % is scaled to controls: 0 for no effect and ±100 for the full control effect
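Whole-lifecycle infectious HCVcc-Cre system; cells 1,000/well, compound then virus (~0.5 moi) added 4 h after plating, 44 h culture. Luciferase read 15 sec following 15 min substrate incubation, room temp.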
Lassa entry inh: blocks Lassa virus binding to or entry into cells; Lassa virus pseudotype entry inhibition, cell reporter; Potency, µM (doses to about 37.9 µM), inactives show at the top dose activity change, negative = inhibition, hits mostly inhibitors; actives 1.2% (n = 300,000); AID 540256; calls by dose curve; tested in HEK293 cells; also: potency is read from the fitted curve at half-maximal effect; % is scaled to controls: 0 for no effect and ±100 for the full control effect; nearly all actives have a fitted effect of over 50% in size
Cycloheximide cs: counter-screen hit for Shiga toxin inhibitors, cycloheximide | cell reporter, cycloheximide protein synthesis inhibition counterscreen | max response, % | actives 12% (n = 300,000); in the data active = max response mostly above about 13%, no sharp cut-off; inactive = mostly below about 14%; also: read at 38.3 µM for the half of the compounds with a filed dose; 0% is about no effect
FMDV inh: blocks foot and mouth disease virus | FMDV antiviral cell-based qHTS | AID 1159524 | Potency, µM (series often up to 57.9 µM), inactives show top-dose activity change, negative = inhibition, hits mostly inhibitors | actives 1.2% (n = 410,000); calls by dose curve; tested in HEK293T cells; also: read-out not given here; potency is read from the fitted curve at half-maximal effect; % is scaled to controls: 0 for no effect and ±100 for the full control effect; nearly all actives have a fitted effect of over 45% in size
HCV inh confirm: confirmation of hepatitis C virus inhibitors; shares compounds with HCV inh; HCVcc-Cre infectious virus cell assay, luciferase, inhibition; Potency, µM (doses to about 41.8 µM), for inactives: at the top dose activity, negative = inhibition, hits mostly inhibitors; actives 78% (n = 640); also: potency is read from the fitted curve at half-maximal effect; nearly all actives have a fitted effect of over 80% in size
HCV host tox: counter-screen for HCV inhibitors: host cell cytotoxicity; actives 22% (n = 640); AID 720576; shares compounds with HCV inh; HCV host cell line cytotoxicity counterscreen; Potency, µM (top dose mostly 41.8 µM), for the others: at the highest dose activity change, negative = cytotoxicity, hits mostly inhibitors;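 also: potency is read from the fitted curve at half-maximal effect; 44 h compound exposure; % is scaled to controls: 0 for no effect and ±100 for the full control effect; nearly all actives have a fitted effect of over 55% in size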
The depositor's hits bear a star; ? = inconclusive; nt = no result given; [ ] = another dose, or the depositor's remark. Hits are enriched below; roughly 13% of the tested compounds scored in any of these assays. Unless noted, calls follow the shape of the dose curve; as a rule, active = well fitted curve in the direction sought with a large enough effect; inconclusive = small, poorly fitted or top-dose-only effect, or another doubt; inactive = no such curve, though single readings can be large; an effect the other way counts as inactive or inconclusive.

SMILES | Marburg entry inh | Shiga toxin inh | HCV inh | Lassa entry inh | Cycloheximide cs | FMDV inh | HCV inh confirm | HCV host tox
CCOc1cc(/C=C2/SC(=S)NC2=O)ccc1OC(=O)c1ccco1 | 0%[46.1 µM] | 44 | 3.5µM* | 11% | 12* | 4% | -15% | -10%
O=C(N/N=C/c1coc2ccccc2c1=O)c1cc(Br)ccc1O | 0% | -1 | 6% | ? | -2 | 11% | nt | nt
Cc1cccc(Nc2nc(-c3c(C)nc4ccccn34)cs2)c1 | ? | -19 | 2.5µM* | ? | 0 | nt | 14µM* | 25µM*
CCOC(=O)Nc1ccc(NCc2ccc(F)cc2)nc1N | ? | nt | 0.89µM* | ? | nt | 0% | -23% | 16%
CSc1ccc(C2=C/C(=C3/SC(=S)NC3=O)c3ccccc3O2)cc1 | 0%[46.1 µM] | nt | 13% | 15% | nt | 2% | nt | nt
CC(=O)Nc1ccc(-c2csc(NC(=O)c3ccc(C)o3)n2)cc1 | -1% | 11 | -17% | 3% | -3 | 0% | nt | nt
CCc1ccc(NC(=O)CSc2nc3n[nH]c(C)c3c(=N)n2-c2cccc(OC)c2)cc1 | ? | -3 | 7.1µM* | ? | -2 | -10% | 14µM* | 20%
COc1cccc(CN2CC(C(=O)NCc3ccc(C)c(F)c3)CCC2=O)c1 (configuration not stated) | 12% | 12 | 15% | 3% | 10 | 8% | nt | nt
N=c1c(C(=O)NCc2ccco2)cc2c(=O)n3ccccc3nc2n1Cc1ccccc1 | ? | -3 | 3.2µM* | -6% | 4 | -2% | 3.5µM* | ?
CCCNC(=O)CCNC(=O)[C@H](O)C(C)(C)CO | nt | nt | -6% | nt | nt | 17% | nt | nt
Fc1ccccc1Nc1nc(-c2ccncc2)nc2ccccc12 | ? | -10 | 2.2µM* | ? | -2 | ? | 8.9µM* | 30%
c1ccc2c(N3CCCCCC3)nc(-c3ccncc3)nc2c1 | ? | -27 | 8.9µM* | 12% | -2 | ? | 0.01µM* | 18%
COC(=O)c1ccccc1NC(=O)Nc1nnc(N2CCC(C)CC2)s1 | -1%[46.1 µM] | -14 | 0% | -21%[46.1 µM] | -2 | 3% | nt | nt
CCOc1ccc(CSC(=N)N)cc1Cl | nt | -2 | -17% | nt | -3 | ? | nt | nt
N#Cc1ccccc1CSc1ccc(-c2nc3ccccc3[nH]2)cn1 | ? | 79* | 8.9µM* | -9% | 47* | nt | ? | 14µM*
CC1(C(=O)NCc2ccccc2)CCC(=O)N1C1CC1 (configuration not stated) | nt | nt | nt | nt | nt | -4% | nt | nt
N=c1c(C(=O)NCc2ccc3c(c2)OCO3)cc2c(=O)n3ccccc3nc2n1Cc1cccnc1 | -23% | -4 | 6.3µM* | 3% | -2 | 23% | 14µM* | 0%
C/C(=N/NC(=O)c1ccc(Cl)s1)c1cccnc1 | 19%[46.1 µM] | 9 | 7% | ? | 3 | 11% | nt | nt
c1ccc(Nc2nc(-c3ccncc3)nc3ccccc23)cc1 | ? | -13 | ? | -8% | -3 | ? | 5µM* | -95%
CCOc1ccc(CCNS(=O)(=O)c2cnc[nH]2)cc1OCC | 4% | -11 | 6.3µM* | 2% | -4 | 3% | ? | -9%
CSc1scc2c1-c1nc(SCC(=O)C(C)(C)C)ncc1CC2 | nt | 7 | 8.9µM* | nt | -4 | -5% | 25µM* | -16%
CCOc1ccc(CCNC(=O)c2cc3sccc3n2C)cc1OCC | 7.1µM* | 10 | 6.3µM* | -26% | 1 | ? | 14µM* | ?
Cc1ccc2[nH]c(O)c(N=Nc3ccccc3C)c2c1 | 14%[46.1 µM] | 28 | 3% | -5%[46.1 µM] | -2 | 27% | nt | nt
CN1CCN(c2ccc(CNS(=O)(=O)Cc3cccc(C(F)(F)F)c3)cc2)CC1 | nt | -9 | 5.6µM* | nt | -2 | ? | 5.6µM* | 2.5µM*
CCN(CC)C(=O)COc1coc(CN2CCN(c3cccc(Cl)c3)CC2)cc1=O | ? | -3 | 11% | 8%[46.1 µM] | -1 | 16% | nt | nt
SMILES | Marburg entry inh | Shiga toxin inh | HCV inh | Lassa entry inh | Cycloheximide cs | FMDV inh | HCV inh confirm | HCV host tox
CC(=O)Nc1ccc(N(C)S(C)(=O)=O)cc1 | -2% | -18 | 14% | 2% | 1 | 10% | nt | nt
COc1ccc(-c2cc(-c3ccccc3)c(C#N)c(SCC(=O)Nc3ncc(C)s3)n2)cc1 | ? | -3 | 4.5µM* | -14% | -3 | -9% | 20µM* | 9%
COc1ccc(CNC(=O)CNC(=O)c2cccs2)c(OC)c1 | nt | 15 | 5% | nt | 1 | 6% | nt | nt
Cc1c(C(=O)NCC2COc3ccccc3O2)oc2ccc(S(=O)(=O)N3CCOCC3)cc12 (configuration not stated) | ? | -8 | 5.6µM* | ? | -2 | ? | 18µM* | -1%
O=C(Nc1nccs1)c1nc[nH]c1C(=O)N1CCN(c2ccccc2)CC1 | nt | nt | -5% | nt | nt | 0% | nt | nt
Cc1nc2ccccc2n1C(C)c1nc2ccccc2n1CC(=O)c1ccc(OC(F)(F)F)cc1 (configuration not stated) | nt | nt | nt | nt | nt | -14% | nt | nt
COc1cccc(/C=N/NC(=O)CCCC(=O)Nc2ccc(Br)cc2)c1 | -24% | 11 | ? | -17% | 0 | -10% | nt | nt
CC(NC(=O)c1cc2c(=O)n3ccccc3nc2n(CC2CCCO2)c1=N)c1ccccc1 (configuration not stated) | -26%[46.1 µM] | -10 | 2.2µM* | nt | -3 | 10% | 11µM* | 28%
Cc1ccccc1-c1nc(CN2CCC(C(=O)NCCCN3CC(C)CC(C)C3)CC2)c(C)o1 (configuration not stated) | ? | -11 | 1.3µM* | ? | -4 | -21% | 1.4µM* | ?
Cc1c(NC(=O)c2cc3c(s2)-c2ccccc2OC3)cccc1[N+](=O)[O-] | ? | 11 | ? | ? | 16* | 28µM* | 6.3µM* | -4%
O=C(Nc1cc(Cl)cc(Cl)c1)C1C2C=CC3(O2)C1C(=O)N(CCCN1CCOCC1)C3C(=O)NC1CCCCC1 (configuration not stated) | -20%[46.1 µM] | -8 | -16% | 6% | -5 | -4% | nt | nt
Cc1cc2nc3n(c2cc1C)CC1CC(C(=O)NCc2ccccc2)N(C)C31 (configuration not stated) | nt | nt | 3% | nt | nt | -20% | nt | nt
Cc1cccc(N(NC(=O)C(C)(C)O)C(=O)c2ccccc2)c1 | 15% | -7 | 0% | -12% | 1 | -24% | nt | nt
COc1ccc(CNC(=O)c2cc3c(=O)n4ccccc4nc3n(Cc3cccnc3)c2=N)cc1 | ? | -20 | ? | -9% | 9 | -1% | nt | nt
COc1cc(NC(=O)COc2c(C)cc(C)cc2[N+](=O)[O-])c(OC)cc1Cl | 5% | -14 | -11% | -12% | -3 | 0% | nt | nt
